# Measurements from PubChem BioAssay AID1159580 (chemical genetic matrix, 2015).
# In all, about 5,500 compounds went through this assay and about 2,000 (36%) were called active. Not shown: some 18% with an inconclusive outcome. Some of the results follow. Values without a mark were called inactive. Cut-off read from the data, not from the text of the source: active = normalized growth mostly below about 0.91 (no sharp cut-off); inconclusive = no clear call, values can overlap the other calls; inactive = mostly above about 0.92.
# Assay: chemical genetic growth profiling, strain panel (AID 1159580);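 note: tested at 20 µM; growth read once vehicle control cultures reached saturation at 30 °C; 1 = growth at the plate median or of vehicle wells; lower values mean less growth of the strain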
# Conditions: growth OD
structure (smiles),measurement,setting,value
O=c1c(-c2ccccc2)coc2cc(O)cc(O)c12,normalized growth,"S. cerevisiae deletion strains, locus YJL187C, strain SWE1, active compounds read low",0.992
same,normalized growth,"S. cerevisiae deletion strains, locus YJR043C, strain POL32, active compounds read low",0.709 (active)
same,normalized growth,"S. cerevisiae deletion strains, locus YJR075W, strain HOC1, active compounds read low",0.884
same,normalized growth,"S. cerevisiae deletion strains, locus YKL009W, strain mrt4, active compounds read low",0.859 (active)
same,normalized growth,"S. cerevisiae deletion strains, locus YKL068W, active compounds read low",0.951
same,normalized growth,"S. cerevisiae deletion strains, locus YKL085W, strain MDH1 (second series), active compounds read low",0.799 (active)
same,normalized growth,"S. cerevisiae deletion strains, locus YKL085W, strain MDH1, active compounds read low",0.799 (active)
same,normalized growth,"S. cerevisiae deletion strains, locus YKL160W, strain elf1, active compounds read low",0.974
same,normalized growth,"S. cerevisiae deletion strains, locus YKL190W, strain CNB1, active compounds read low",0.929
same,normalized growth,"S. cerevisiae deletion strains, locus YKR001C, strain vps1, active compounds read low",0.567 (active)
same,normalized growth,"S. cerevisiae deletion strains, locus YKR026C, strain gcn3, active compounds read low",1
same,normalized growth,"S. cerevisiae deletion strains, locus YKR091W, strain srl3, active compounds read low",1.01
same,normalized growth,"S. cerevisiae deletion strains, locus YLL001W, strain dnm1, active compounds read low",0.965
same,normalized growth,"S. cerevisiae deletion strains, locus YLL026W, active compounds read low",1
same,normalized growth,"S. cerevisiae deletion strains, locus YLL041C, strain sdh2, active compounds read low",1.01
same,normalized growth,"S. cerevisiae deletion strains, locus YLR027C, strain aat2, active compounds read low",1
same,normalized growth,"S. cerevisiae deletion strains, locus YLR039C, strain RIC1, active compounds read low",0.506 (active)
same,normalized growth,"S. cerevisiae deletion strains, locus YLR058C, strain SHM2, active compounds read low",0.311 (active)
same,normalized growth,"S. cerevisiae deletion strains, locus YLR102C, strain apc9, active compounds read low",0.953
same,normalized growth,"S. cerevisiae deletion strains, locus YLR221C, strain rsa3, active compounds read low",0.923
same,normalized growth,"S. cerevisiae deletion strains, locus YLR258W, strain gsy2, active compounds read low",0.982
same,normalized growth,"S. cerevisiae deletion strains, locus YLR262C, strain YPT6 (second series), active compounds read low",0.915
same,normalized growth,"S. cerevisiae deletion strains, locus YLR262C, strain YPT6, active compounds read low",0.606
same,normalized growth,"S. cerevisiae deletion strains, locus YLR268W, strain sec22, active compounds read low",0.789 (active)
same,normalized growth,"S. cerevisiae deletion strains, locus YLR320W, strain mms22, active compounds read low",0.98
same,normalized growth,"S. cerevisiae deletion strains, locus YLR342W, strain FKS1, active compounds read low",0.976
same,normalized growth,"S. cerevisiae deletion strains, locus YLR357W, strain rsc2, active compounds read low",0.881
same,normalized growth,"S. cerevisiae deletion strains, locus YLR370C, strain arc18, active compounds read low",1.01
same,normalized growth,"S. cerevisiae deletion strains, locus YLR371W, strain rom2, active compounds read low",0.715 (active)
same,normalized growth,"S. cerevisiae deletion strains, locus YLR384C, strain iki3, active compounds read low",1.02
same,normalized growth,"S. cerevisiae deletion strains, locus YLR418C, strain cdc73, active compounds read low",0.534 (active)
same,normalized growth,"S. cerevisiae deletion strains, locus YML016C, strain PPZ1, active compounds read low",0.829 (active)
same,normalized growth,"S. cerevisiae deletion strains, locus YML032C, strain rad52, active compounds read low",0.746 (active)
same,normalized growth,"S. cerevisiae deletion strains, locus YML120C, strain ndi1, active compounds read low",0.963
same,normalized growth,"S. cerevisiae deletion strains, locus YML124C, strain tub3, active compounds read low",0.885 (active)
same,normalized growth,"S. cerevisiae deletion strains, locus YMR058W, strain fet3, active compounds read low",0.682 (active)
same,normalized growth,"S. cerevisiae deletion strains, locus YMR078C, strain ctf18, active compounds read low",0.964
same,normalized growth,"S. cerevisiae deletion strains, locus YMR125W, strain sto1, active compounds read low",0.997
same,normalized growth,"S. cerevisiae deletion strains, locus YMR129W, active compounds read low",1.02
same,normalized growth,"S. cerevisiae deletion strains, locus YMR205C, strain PFK2, active compounds read low",1.02
same,normalized growth,"S. cerevisiae deletion strains, locus YMR223W, strain ubp8, active compounds read low",0.783 (active)
same,normalized growth,"S. cerevisiae deletion strains, locus YMR231W, strain pep5, active compounds read low",1
same,normalized growth,"S. cerevisiae deletion strains, locus YMR263W, strain SAP30, active compounds read low",0.774 (active)
same,normalized growth,"S. cerevisiae deletion strains, locus YMR307W, strain GAS1, active compounds read low",0.57 (active)
same,normalized growth,"S. cerevisiae deletion strains, locus YNL067W, strain RPL9B, active compounds read low",0.842 (active)
same,normalized growth,"S. cerevisiae deletion strains, locus YNL071W, strain lat1, active compounds read low",1.01
same,normalized growth,"S. cerevisiae deletion strains, locus YNL209W, strain ssb2, active compounds read low",0.936
same,normalized growth,"S. cerevisiae deletion strains, locus YNL233W, strain BNI4, active compounds read low",0.792 (active)
same,normalized growth,"S. cerevisiae deletion strains, locus YNL248C, strain rpa49, active compounds read low",0.989
same,normalized growth,"S. cerevisiae deletion strains, locus YNL250W, strain rad50, active compounds read low",0.824 (active)
same,normalized growth,"S. cerevisiae deletion strains, locus YNL271C, strain bni1, active compounds read low",0.646 (active)
same,normalized growth,"S. cerevisiae deletion strains, locus YNL298W, strain CLA4, active compounds read low",0.766 (active)
same,normalized growth,"S. cerevisiae deletion strains, locus YNL307C, strain MCK1, active compounds read low",0.714 (active)
same,normalized growth,"S. cerevisiae deletion strains, locus YNL322C, strain KRE1 (second series), active compounds read low",1.01
same,normalized growth,"S. cerevisiae deletion strains, locus YNR049C, strain mso1, active compounds read low",1.01
same,normalized growth,"S. cerevisiae deletion strains, locus YNR052C, strain pop2, active compounds read low",0.65 (active)
same,normalized growth,"S. cerevisiae deletion strains, locus YOL012C, strain htz1",0.305
same,normalized growth,"S. cerevisiae deletion strains, locus YOL147C, strain pex11, active compounds read low",0.588 (active)
same,normalized growth,"S. cerevisiae deletion strains, locus YOR001W, strain rrp6, active compounds read low",0.964
same,normalized growth,"S. cerevisiae deletion strains, locus YOR061W, strain CKA2, active compounds read low",0.869 (active)
same,normalized growth,"S. cerevisiae deletion strains, locus YOR069W, strain VPS5, active compounds read low",0.848 (active)
same,normalized growth,"S. cerevisiae deletion strains, locus YOR070C, strain gyp1, active compounds read low",1.01
same,normalized growth,"S. cerevisiae deletion strains, locus YOR080W, strain dia2, active compounds read low",1
same,normalized growth,"S. cerevisiae deletion strains, locus YOR083W, strain WHI5, active compounds read low",0.938
same,normalized growth,"S. cerevisiae deletion strains, locus YOR106W, strain vam3, active compounds read low",0.924
same,normalized growth,"S. cerevisiae deletion strains, locus YOR136W, strain idh2, active compounds read low",0.905 (active)
same,normalized growth,"S. cerevisiae deletion strains, locus YOR144C, strain elg1, active compounds read low",0.686 (active)
same,normalized growth,"S. cerevisiae deletion strains, locus YOR184W, strain ser1, active compounds read low",0.669 (active)
same,normalized growth,"S. cerevisiae deletion strains, locus YOR265W, strain rbl2, active compounds read low",1.01
same,normalized growth,"S. cerevisiae deletion strains, locus YOR270C, strain vph1, active compounds read low",0.912
same,normalized growth,"S. cerevisiae deletion strains, locus YOR290C, strain snf2, active compounds read low",0.886
same,normalized growth,"S. cerevisiae deletion strains, locus YOR316C, strain cot1, active compounds read low",0.979
same,normalized growth,"S. cerevisiae deletion strains, locus YPL051W, strain arl3, active compounds read low",0.947
same,normalized growth,"S. cerevisiae deletion strains, locus YPL055C, strain LGE1, active compounds read low",0.744 (active)
same,normalized growth,"S. cerevisiae deletion strains, locus YPL078C, strain atp4, active compounds read low",0.967
same,normalized growth,"S. cerevisiae deletion strains, locus YPL106C, strain sse1, active compounds read low",1.03
same,normalized growth,"S. cerevisiae deletion strains, locus YPL240C, strain hsp82, active compounds read low",0.996
same,normalized growth,"S. cerevisiae deletion strains, locus YPL241C, strain CIN2, active compounds read low",0.911 (active)
same,normalized growth,"S. cerevisiae deletion strains, locus YPR119W, strain clb2, active compounds read low",0.992
same,normalized growth,"S. cerevisiae deletion strains, locus YPR141C, strain kar3, active compounds read low",0.99
same,normalized growth,"S. cerevisiae deletion strains, locus YPR163C, strain tif3, active compounds read low",0.643 (active)
same,normalized growth,"S. cerevisiae deletion strains, locus YPR167C, strain met16, active compounds read low",0.815 (active)
same,normalized growth,"S. cerevisiae deletion strains, strain wtn01, active compounds read low",0.767 (active)
same,normalized growth,"S. cerevisiae strains, strain wild type, active compounds read low",0.772 (active)
